Assay results published in PubChem BioAssay (Tox21).
Unmarked numbers belong to inactive results. Records with an inconclusive call do not appear. Where a call stands in place of a potency, no number is given. The source made the active and inactive calls. Unless noted, the call rests on the fitted dose curve; in most records, active means well fitted curve in the direction sought with a large enough effect in the repeat runs; inconclusive means weak or mixed curves; inactive means no such curve, though single readings can be large; an effect the other way counts as inactive or inconclusive.

What was measured:
[1] = A CellTox Green Cytotoxicity Assay to monitor cytotoxicity in HEK293 cells - 32 hour (AID 1224881); further: nearly all actives have a fitted effect of over 40% in size; further: potency means the concentration at half of the fitted maximal effect
How it was run: (§1)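 Cells (HEK293, 600/well) and dye reagent are dispensed together. After 5 h at 37 C, 23 nL compound is pinned in. Plates stay at 37 C for 40 h with fluorescence read at 0h, 8h, 16h, 24h, 32h and 40h.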

[2] = A CellTox Green Cytotoxicity Assay to monitor cytotoxicity in HepG2 cells - 0 hour (AID 1224882); further: nearly all actives have a fitted effect of over 35% in size; further: potency means the concentration at half of the fitted maximal effect
How it was run: (§2)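 Cells and non-lytic dye reagent are dispensed together (600 HepG2 cells/well) and incubated 5 h before DMSO compound transfer. Kinetic fluorescence is then recorded in the same wells during 40 h at 37 C.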

[3] = A CellTox Green Cytotoxicity Assay to monitor cytotoxicity in HepG2 cells - 32 hour (AID 1224883); further: nearly all actives have a fitted effect of over 50% in size; further: potency means the concentration at half of the fitted maximal effect
How it was run: as §2

[4] = A CellTox Green Cytotoxicity Assay to monitor cytotoxicity in HEK293 cells - 8 hour (AID 1224884); further: nearly all actives have a fitted effect of over 35% in size; further: potency means the concentration at half of the fitted maximal effect
How it was run: as §1

[5] = qHTS RealTime-Glo MT Cell Viability Assay in HEK293 cells - 24 hour (AID 1224886); further: nearly all actives have a fitted effect of over 50% in size; further: potency means the concentration at half of the fitted maximal effect
How it was run: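 Assay medium contained NanoLuc luciferase plus cell-permeant prosubstrate, added with HEK293 cells at 600 cells/well. After 5 h at 37 C/5% CO2 compounds were added; plates stayed at 37 C for 40 h with serial luminescence reads.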

[6] = qHTS RealTime-Glo MT Cell Viability Assay in HEK293 cells - 8 hour (AID 1224887); further: nearly all actives have a fitted effect of over 50% in size; further: potency means the concentration at half of the fitted maximal effect
How it was run: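 Real-time viability in HEK293: signal arises when living cells convert a prosubstrate for NanoLuc in the medium, so luminescence tracks viable cell number. Compound (23 nL, DMSO) added 5 h post-seeding; kinetic reads at 0–40 h, 37 C.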

[7] = A CellTox Green Cytotoxicity Assay to monitor cytotoxicity in HEK293 cells - 16 hour (AID 1224888); further: nearly all actives have a fitted effect of over 35% in size; further: potency means the concentration at half of the fitted maximal effect
How it was run: as §1

[8] = qHTS RealTime-Glo MT Cell Viability Assay in HepG2 cells - 0 hour (AID 1224889); further: nearly all actives have a fitted effect of over 50% in size
How it was run: (§3)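 qHTS, HepG2, 600 cells/well, RealTime-Glo (NanoLuc + prosubstrate) added with cells; 5 h preincubation; DMSO compound addition; 37 C; luminescence at 0/8/16/24/32/40 h.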

[9] = A CellTox Green Cytotoxicity Assay to monitor cytotoxicity in HepG2 cells - 8 hour (AID 1224890); further: nearly all actives have a fitted effect of over 45% in size; further: potency means the concentration at half of the fitted maximal effect
How it was run: as §2

[10] = qHTS assay to identify small molecule antagonists of the androgen receptor (AR) signaling pathway using the MDA cell line in the presence of 0.5 nM R1881 - cell viability counter screen (AID 1259242); further: nearly all actives have a fitted effect of over 45% in size; further: potency means the concentration at half of the fitted maximal effect
How it was run: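 Steps: plate MDA-kb2 cells, rest 5 hr at 37C without CO2; pin in compounds in DMSO; add R1881 to 0.5 nM final; incubate 16 hr; add CellTiter-Fluor, 30 min; read fluorescence.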

[11] = target: Estrogen receptor (Homo sapiens) (UniProt P03372); assay: qHTS assay to identify small molecule antagonists of the estrogen receptor alpha (ER-alpha) signaling pathway using the BG1 cell line in the presence of 0.1 nM 17-beta-estradiol (AID 1259244); further: nearly all actives have a fitted effect of over 50% in size; further: potency means the concentration at half of the fitted maximal effect
Estrogen receptor (Homo sapiens), sequence (P03372 whole entry, looked up): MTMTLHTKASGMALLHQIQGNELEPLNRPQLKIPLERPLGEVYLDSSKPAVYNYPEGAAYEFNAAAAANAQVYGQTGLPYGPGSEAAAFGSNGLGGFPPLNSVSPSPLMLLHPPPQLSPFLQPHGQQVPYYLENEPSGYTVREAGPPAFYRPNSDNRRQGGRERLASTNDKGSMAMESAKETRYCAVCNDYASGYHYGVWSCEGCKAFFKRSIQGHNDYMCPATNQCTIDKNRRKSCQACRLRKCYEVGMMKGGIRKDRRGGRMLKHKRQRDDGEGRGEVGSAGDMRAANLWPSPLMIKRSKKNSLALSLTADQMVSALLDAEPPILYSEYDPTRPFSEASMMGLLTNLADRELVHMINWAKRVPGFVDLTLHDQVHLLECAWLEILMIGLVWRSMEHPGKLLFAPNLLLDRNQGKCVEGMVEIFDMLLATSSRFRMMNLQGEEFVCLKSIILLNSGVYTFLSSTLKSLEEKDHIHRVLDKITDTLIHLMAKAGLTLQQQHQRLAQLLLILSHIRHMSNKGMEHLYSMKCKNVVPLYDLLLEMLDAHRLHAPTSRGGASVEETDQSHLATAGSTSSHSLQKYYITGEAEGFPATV
How it was run: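 Antagonist mode: compounds in DMSO are pinned onto VM7Luc4E2 reporter cells, 0.1 nM final 17beta-estradiol is added, and after 22 h at 37C luciferase luminescence is measured with ONE-Glo.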

[12] = qHTS assay to identify small molecule agonists of the sonic hedgehog signaling (Shh) pathway (AID 1259368; calls by dose curve;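 further: NIH/3T3-derived 3T3Gli1-Luc cells carrying a stable Gli1-driven firefly luciferase reporter; series mostly up to about 92 µM; nearly all actives have a fitted effect of over 15% in size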)
How it was run: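 Cells of a mouse NIH/3T3 clone stably expressing luciferase under the Gli1 transcriptional response element are exposed to test chemicals for 24 hr at 37 C. Pathway activation is detected as a rise in luminescence.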

[13] = qHTS RealTime-Glo MT Cell Viability Assay in HepG2 cells - 16 hour (AID 1224885); further: nearly all actives have a fitted effect of over 50% in size
How it was run: as §3

[14] = qHTS assay to identify small molecule antagonists of the estrogen receptor alpha (ER-alpha) signaling pathway using the BG1 cell line in the presence of 0.1 nM 17-beta-estradiol - cell viability counter screen (AID 1259241); further: nearly all actives have a fitted effect of over 40% in size; further: potency means the concentration at half of the fitted maximal effect
How it was run: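 VM7Luc4E2 cells (endogenous full-length ER-alpha, 4xERE-luciferase), cultured 5 days in charcoal-stripped serum, exposed to compounds with 0.1 nM 17beta-estradiol (final) for 22 hr at 37C. Viability read in same wells as live-cell protease fluorescence after 30 min.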

[15] = qHTS assay to identify small molecule HDAC inhibitors (AID 1259364);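 further: wild-type HCT-116 cells with endogenous class I/II HDAC activity; top concentration of the series differs between compounds; nearly all actives have a fitted effect of over 45% in size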
How it was run: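 Cells (HCT-116, wild type) are seeded at 1,500 per well, incubated overnight, treated with compound in DMSO for 2 hr, then developed with HDAC-Glo I/II reagent for 30 min at room temperature.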

[16] = qHTS assay to identify small molecule HDAC inhibitors - cell viability counter screen (AID 1259365)
How it was run: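 Wild-type HCT-116 cells, 1,500/well, cultured overnight, then compound-treated 2 h at 37 C. Viability measured as ATP luminescence with CellTiter-Glo after 30 min at room temperature.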

[17] = qHTS assay to identify small molecule agonists of the sonic hedgehog signaling (Shh) pathway - cell viability counter screen (AID 1259366); further: nearly all actives have a fitted effect of over 50% in size; further: potency means the concentration at half of the fitted maximal effect
How it was run: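 NIH/3T3-derived Gli1-Luc reporter cells, 2,000 per well, received compound after 4 h and were treated about 23 h at 37C. Viability measured in the same wells by CellTiter-Fluor fluorescence after 1 h.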

[18] = qHTS assay to identify small molecule antagonists of the sonic hedgehog signaling (Shh) pathway - cell viability counter screen (AID 1259367); further: nearly all actives have a fitted effect of over 55% in size; further: potency means the concentration at half of the fitted maximal effect
How it was run: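 Viability was read by CellTiter-Fluor fluorescence in the same wells, reagent added 23 hr into compound treatment and incubated 1 hr at 37C. The 3T3 Gli1-Luc reporter cells (2,000/well) received conditioned medium after compound and ran 24 hr.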

[19] = target: Androgen receptor (Homo sapiens) (UniProt P10275); assay: qHTS assay to identify small molecule antagonists of the androgen receptor (AR) signaling pathway using the MDA cell line in the presence of 0.5 nM R1881 (AID 1259243); further: nearly all actives have a fitted effect of over 50% in size
Androgen receptor (Homo sapiens), sequence (P10275 whole entry, looked up): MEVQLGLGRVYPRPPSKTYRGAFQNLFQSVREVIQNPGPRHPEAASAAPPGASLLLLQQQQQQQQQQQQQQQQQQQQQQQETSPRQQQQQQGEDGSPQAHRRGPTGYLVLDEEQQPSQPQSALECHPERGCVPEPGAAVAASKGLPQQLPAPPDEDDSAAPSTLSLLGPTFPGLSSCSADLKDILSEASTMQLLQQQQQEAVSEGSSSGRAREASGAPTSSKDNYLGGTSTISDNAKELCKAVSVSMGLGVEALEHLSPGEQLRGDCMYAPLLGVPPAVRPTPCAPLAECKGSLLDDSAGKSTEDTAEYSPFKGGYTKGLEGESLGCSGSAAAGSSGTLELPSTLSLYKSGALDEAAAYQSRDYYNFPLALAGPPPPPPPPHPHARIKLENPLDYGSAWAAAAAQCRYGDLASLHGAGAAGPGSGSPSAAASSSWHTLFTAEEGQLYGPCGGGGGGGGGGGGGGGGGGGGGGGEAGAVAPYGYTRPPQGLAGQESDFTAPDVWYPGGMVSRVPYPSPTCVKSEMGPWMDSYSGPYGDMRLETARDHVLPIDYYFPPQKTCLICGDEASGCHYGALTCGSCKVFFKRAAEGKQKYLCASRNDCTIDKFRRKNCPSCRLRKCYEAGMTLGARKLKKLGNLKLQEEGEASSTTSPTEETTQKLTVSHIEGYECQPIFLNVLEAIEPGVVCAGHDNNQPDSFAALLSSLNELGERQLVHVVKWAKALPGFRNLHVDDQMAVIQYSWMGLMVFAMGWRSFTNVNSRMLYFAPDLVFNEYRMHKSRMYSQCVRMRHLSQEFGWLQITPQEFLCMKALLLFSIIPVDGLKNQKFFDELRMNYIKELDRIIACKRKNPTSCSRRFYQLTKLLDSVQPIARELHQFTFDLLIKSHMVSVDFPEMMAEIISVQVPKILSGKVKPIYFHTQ
How it was run: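 Stably transfected MDA-kb2 cells express luciferase from an MMTV promoter bearing both AR and GR response elements. Compounds plus 0.5 nM R1881 (final) were incubated 16 hr at 37C without CO2, then luminescence measured.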

[20] = qHTS assay to identify small molecule phospholipidosis (PLD) inducers (AID 1259344; active means well fitted curve in the direction sought with a large enough effect; an effect the other way counts as inactive or inconclusive)
How it was run: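 Phospholipid accumulation was scored by imaging: fixed, Hoechst-counterstained HepG2 cells stained with LipidTOX Red after 24 h compound exposure at 37 C. Read-outs were pit count and pit intensity per well or per cell, with amiodarone and DMSO controls.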

Row | SMILES | Potency [1] | Potency [2] | Potency [3] | Potency [4] | Potency [5] | Potency [6] | Potency [7] | Potency [8] | Potency [9] | Potency [10] | Potency [11] | outcome [12] | Potency [13] | Potency [14] | Potency [15] | Potency [16] | Potency [17] | Potency [18] | Potency [19] | Potency [20]
1 | CCCCCCOC(=O)NC(=N)c1ccc(NCc2nc3cc(C(=O)N(CCC(=O)OCC)c4ccccn4)ccc3n2C)cc1 | inactive | inactive | 23.9 µM (active) | inactive | 9.52 µM (active) | 9.52 µM (active) | inactive | inactive | inactive | 26.6 µM (active) | 23.7 µM (active) | inactive | – | – | – | – | – | – | – | –
2 | CC1OC(=O)C(C)OC1=O (configuration not stated) | inactive | inactive | inactive | inactive | – | inactive | inactive | inactive | inactive | inactive | inactive | inactive | inactive | inactive | inactive | inactive | inactive | inactive | – | –
3 | CCN(CC)c1ccc2c(-c3ccccc3C(=O)O)c3ccc(=[N+](CC)CC)cc-3oc2c1 | 24.5 µM (active) | 21.9 µM (active) | 24.5 µM (active) | 24.5 µM (active) | 24.5 µM (active) | – | 24.5 µM (active) | – | 24.5 µM (active) | 10.9 µM (active) | – | inactive | – | 8.63 µM (active) | inactive | – | 4.33 µM (active) | 3.44 µM (active) | – | –
4 | CCOC(=O)C(=O)CCc1ccccc1 | inactive | inactive | inactive | inactive | – | inactive | inactive | inactive | inactive | inactive | inactive | inactive | inactive | inactive | inactive | inactive | inactive | inactive | inactive | –
5 | CCOC(=O)NCCOc1ccc(Oc2ccccc2)cc1 | inactive | inactive | inactive | inactive | – | – | inactive | inactive | inactive | – | 43.3 µM (active) | inactive | inactive | inactive | inactive | inactive | inactive | inactive | – | –
6 | Cc1oc(-c2ccccc2)nc1CCOc1cccc2c1ccn2CCC(=O)O | inactive | inactive | inactive | inactive | – | inactive | inactive | – | inactive | inactive | inactive | inactive | inactive | – | inactive | inactive | 21.7 µM (active) | 6.86 µM (active) | – | –
7 | CCn1cc(C(=O)O)c(=O)c2cnc(N3CCNCC3)nc21 | inactive | inactive | inactive | inactive | – | inactive | – | inactive | inactive | inactive | – | inactive | inactive | – | – | inactive | inactive | inactive | – | inactive
8 | CCN(CC)CCNC(=O)c1cc(Br)c(N)cc1OC | inactive | inactive | inactive | inactive | – | – | inactive | inactive | inactive | inactive | inactive | inactive | inactive | inactive | inactive | inactive | – | inactive | – | inactive
9 | CCOc1ccc(O)cc1 | inactive | inactive | inactive | inactive | – | – | inactive | inactive | inactive | inactive | inactive | inactive | inactive | inactive | inactive | inactive | inactive | inactive | – | –
10 | COc1cc(Cl)ccc1Oc1ccc(Cl)cc1Cl | inactive | inactive | inactive | inactive | – | inactive | inactive | inactive | inactive | inactive | inactive | inactive | inactive | inactive | inactive | – | inactive | inactive | – | –
11 | CCc1c(C(=O)NN2CCCCC2)nn(-c2ccc(Cl)cc2Cl)c1-c1ccc(Br)cc1 | inactive | inactive | inactive | inactive | inactive | – | inactive | inactive | inactive | inactive | inactive | inactive | – | inactive | inactive | – | – | inactive | – | –
12 | Brc1c2ccccc2cc2ccccc12 | inactive | inactive | inactive | inactive | – | – | – | inactive | inactive | inactive | inactive | inactive | inactive | – | inactive | inactive | inactive | inactive | – | –
13 | CCCCc1ncc(/C=C(\Cc2cccs2)C(=O)O)n1Cc1ccc(C(=O)O)cc1 | inactive | inactive | inactive | inactive | – | inactive | inactive | inactive | inactive | inactive | – | inactive | inactive | inactive | inactive | inactive | inactive | inactive | – | inactive
14 | CCCCCCCCCCCCCCOS(=O)(=O)O | 43.6 µM (active) | inactive | 38.9 µM (active) | 21.9 µM (active) | – | inactive | – | inactive | – | inactive | inactive | inactive | inactive | inactive | inactive | inactive | inactive | inactive | – | –
